Screens deposited in PubChem by National Center for Advancing Translational Sciences (NCATS).
SW480 rerep: inducers of DNA re-replication in SW480 colon cancer cells | SW480 DNA re-replication, Hoechst DNA content imaging, 48 h | Potency, µM (highest dose often 46.1 µM), inactives show at the top dose re-replication activation, actives largely listed as activators | 1.8% of 340,000 active | AID 624297; further: potency means the concentration at half of the fitted maximal effect; % of control where 0% means no effect; nearly all actives have a fitted effect of over 55% in size
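250 cells/well; 23 nL cpd via pin tool; 48 hr, 37 C, 5% CO2; Hoechst 40 min; imager read of total nuclear intensity, ex 405/em 500-530 nm.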
TDP1 cell noCPT: qHTS for Inhibitors of human tyrosyl-DNA phosphodiesterase 1 (TDP1): qHTS in cells in absence of CPT; DT40 Tdp1-/- hTDP1 cells, no CPT, ATP luminescence, 48 h; Potency, µM (doses to about 46.2 µM), for the others: at the top dose activity change, negative = growth inhibition, hits mostly inhibitors; 15% of 420,000 active; further: potency means the concentration at half of the fitted maximal effect; on the % scale 0 is the no-effect control and ±100 the full control effect; nearly all actives have a fitted effect of over 55% in size
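Growth kinetics read by CellTiter-Glo luminescence after ≥48 hr at 37 °C. Cells: DT40 Tdp1-/- stably carrying human TDP1, 400 per well, compound exposure in the absence of CPT (DMSO vehicle).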
IL-1B inflam inh: inhibitors of inflammasome signaling (IL-1 beta secretion); THP-1 LPS/ATP IL-1B secretion, AlphaLISA, 16 h; stronger effect = lower value; activity change, % at 57.5 µM; 4.7% of 360,000 active; AID 743279; in the data active means activity change below about -50%; inconclusive means mostly about -30% to -49%; further: on the % scale 0 is the no-effect control and ±100 the full control effect
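THP-1 cells pretreated 1 hr with compounds (up to 57.5 uM final), then stimulated with LPS (250 ng/mL final) plus ATP (1.25 mM final); secreted IL-1B measured by AlphaLISA after 16 hr, decreased signal indicating inhibition.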
TDP1 cell CPT: growth inhibition of DT40 Tdp1-/-;hTDP1 cells with camptothecin (screen for TDP1 inhibitors); chicken DT40 Tdp1-/-;hTDP1 cells + 20 nM CPT, ATP luminescence, 48 h; Potency, µM (top dose mostly 46.2 µM), inactives show at the top dose activity change, negative = growth inhibition, usual class: inhibitors; 12% of 420,000 active; AID 686979; further: potency means the concentration at half of the fitted maximal effect; on the % scale 0 is the no-effect control and ±100 the full control effect; nearly all actives have a fitted effect of over 55% in size
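Chicken DT40 Tdp1-/- cells stably complemented with human TDP1 were seeded at 400 cells/well in medium containing 20 nM camptothecin, exposed to pin-transferred compounds, and grown at 37 °C for at least 48 hr. Viability was read as ATP luminescence.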
MCF10A rerep: DNA re-replication induction in MCF 10a cells | MCF 10A DNA re-replication, Hoechst nuclear intensity, 48 h | Potency, µM (doses to about 46.1 µM), inactives show at the highest dose activity, positive = re-replication, actives largely listed as activators | 2.9% of 350,000 active; further: potency means the concentration at half of the fitted maximal effect; % of control where 0% means no effect; nearly all actives have a fitted effect of over 50% in size
Chronic BCR inh: inhibitors of chronic active B-cell receptor signaling | AID 493014 | 0.05% of 340,000 active | Potency, µM (series often up to 46.1 µM), for the others: at the top dose activity change, negative = inhibition, hits mostly inhibitors | ABC-DLBCL IkBa-CBG/CBR reporter, luminescence ratio, 4 h; active means well fitted inhibition curve with a large enough effect in the signal ratio, with a control signal flat, not every such curve was filed as active; inconclusive means small, poorly fitted or top-dose-only effect, or effect the other way, or a change in a side signal; the % refers to the signal ratio;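 further: potency means the concentration at half of the fitted maximal effect; plate controls were basal doxycycline-induced cells for no effect and cells given 10 µM MG132 for full effect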
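Cell line TMD8 (human ABC DLBCL), stably expressing tet-inducible CBG68-IkBa fusion and CBR; IMDM/0.5% FBS; cpd up to 46 uM; dox induction, 4 h, 37C/5% CO2; dual luminescence; green/red ratio; MG132 control.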
* = called active by the depositor; i = inactive; ? = inconclusive; · = no result given; [ ] = another dose, or the depositor's remark. Compounds with a hit are over-represented: about 19% of the library has one in this group of screens. Unless noted, the call rests on the fitted dose curve; in most records, active means well fitted curve in the direction sought with a large enough effect; inconclusive means small, poorly fitted or top-dose-only effect, or another doubt; inactive means no such curve, though single readings can be large; an effect the other way counts as inactive or inconclusive.

SMILES | SW480 rerep | TDP1 cell noCPT | IL-1B inflam inh | TDP1 cell CPT | MCF10A rerep | Chronic BCR inh
N#Cc1c(NC(=O)CCC(=O)O)sc2c1CCCC2 | -7% | 0% | 29 | 0.58µM* | -1% | ?
Cc1ccc(-c2cc(C(=O)Nc3cccc(S(=O)(=O)N(C)C)c3)c3ccccc3n2)o1 | ? | 16µM* | -18 | ? | ? | 9%
CN(C)C(=O)c1ccc(-c2cc(N(C)Cc3ccco3)ncn2)cc1 | · | -4% | · | -7% | · | ·
Cc1cccc(-c2nnc(SCC(=O)N3CCOCC3)o2)c1 | -21% | -7% | 5 | 4% | -10% | 3%
CCOC(=O)c1c(NC(=O)CN2CCCCC2)sc2c1CCCC2O (centres undefined) | 0% | ? | 35 | ? | 8% | ?
C=Nc1ccc(/C=C/c2ccnc3ccccc23)cc1 | · | 11µM* | · | 22µM* | · | ·
O=C1COc2ccc(-c3csc(NCCc4ccccc4)n3)cc2N1 | -3% | 3.7µM* | -76* | 16µM* | 0% | ?
CC(CCC(=O)O)C1CCC2C3CC(O)C4CC(O)CC[C@]4(C)C3CCC12C (some centres undefined) | -9% | -1% | 8 | -5% | -8% | ·
COc1ccc(Cl)cc1NC(=O)COC(=O)c1c(-c2ccccc2)noc1C | 0% | ? | -17 | ? | 1% | 7%
Cc1cccc(C(=O)N2N=C(c3ccc(NS(C)(=O)=O)cc3)CC2c2cccs2)c1 (centres undefined) | -1% | -19% | -20 | 23µM* | -1% | ?
CCOC(=O)c1ccc(-n2c(=S)sc3c(=O)[nH]c(C)nc32)cc1 | -18% | 16µM* | 35 | ? | 5% | -6%
COc1cccc(C2CC(c3cccs3)=NN2C(=O)CSc2nc3c(cnn3-c3ccc(F)cc3)c(=O)[nH]2)c1OC (centres undefined) | 7% | 23µM* | -1 | 23µM* | ? | 0%
COc1ccc(CNc2nc3ccc(C)cc3s2)c(OC)c1OC | -3% | ? | -5 | ? | -2% | -3%
O=S(=O)(Nc1ccccc1N1CCCCC1)c1ccccc1 | 7% | ? | 38 | ? | -9% | -1%
CN(CCO)S(=O)(=O)c1ccc2c(c1)C(=NN)c1cc(S(=O)(=O)N(C)CCO)ccc1-2 | 16% | ? | 0 | -25% | ? | -1%
COc1ccc2c(C)cc3n[nH]c(=S)n3c2c1 | -30% | -22% | 31 | -26% | -5% | 24%
O=C(COc1ccccc1)NCc1nnc2c3ccccc3c(-c3ccccc3)nn12 | 1% | ? | 0 | ? | 20% | -3%
Cc1ccc(NC(=O)Nc2nnc(N3CCCC3)s2)c(C)c1 | · | -4% | · | -1% | · | ·
O=C(Cc1c[nH]c2ccccc12)Nc1nc2ccccc2[nH]1 | 1% | -18% | 4 | -13% | 15% | ?
Cc1ccc(S(=O)(=O)N(C)C[C@@H]2OCc3cnnn3CCCC(=O)N([C@H](C)CO)C[C@@H]2C)cc1 | · | -22% | 15 | -16% | · | ·
Cc1cc(C)n2nc(NCc3ccccc3)nc2n1 | -7% | -1% | -23 | 0% | 1% | ·
COc1ccc(NC(=O)c2c(C)oc3ccc(O)c(CN4CCOCC4)c23)cc1 | · | 3% | · | -21% | · | ·
COC(=O)c1ccc(NC(=O)N2CCC(CN3CCc4ccccc4C3)CC2)cc1 | · | -27% | · | ? | · | ·
C[C@@H]1CN([C@@H](C)CO)C(=O)CCCn2nncc2CO[C@H]1CN(C)S(=O)(=O)c1cccs1 | · | 0% | 22 | -4% | · | ·
COC(=O)c1sc(NC(=O)CN2CCN(c3cccc(Cl)c3)CC2)c(C(=O)OC)c1C | -7% | 33µM* | 0 | 29µM* | 1% | ·
SMILES | SW480 rerep | TDP1 cell noCPT | IL-1B inflam inh | TDP1 cell CPT | MCF10A rerep | Chronic BCR inh
COc1ccc(NC(=O)NNC(=O)c2ccc3ccccc3c2O)c(OC)c1 | -14% | 16% | 39 | -7% | 4% | 4%
Cn1cc(C2NC(=O)c3ccccc3N2)c2ccccc21 (centres undefined) | 5.8µM* | 1.6µM* | 29 | 1.2µM* | 2.9µM* | ·
CC(C)(C)c1ccc(C(=O)Nc2ccc(NC(=O)C(=O)O)cc2)o1 | -751%[1.84 µM] | 2% | 8 | -3% | -2% | ?
CCN1C(=O)c2ccccc2Sc2ccc(NC(=O)Nc3cccc([N+](=O)[O-])c3C)cc21 | · | ? | · | 21µM* | · | ·
COc1cccc2c1C(=O)c1c(O)c3c(c(O)c1C2=O)C[C@@](O)(C(C)=O)C[C@@H]3O[C@H]1C[C@H](N)[C@H](O)[C@H](C)O1 | -4% | 0.0058µM* | -110* | 0.021µM* | 13% | ?
CCc1ccc(CNCc2ccc(F)cc2)cc1 | -1% | -4% | -21 | -7% | ? | ?
CCc1c(C)c(C#N)c2nc3ccccc3n2c1Cl | · | · | · | · | · | 8.2µM*
CC1COc2ccccc2N1C(=O)c1ccccc1Cl (centres undefined) | 0% | ? | 51 | -3% | 19% | 3%
CCc1c(C)nc2cc(-c3ccc(Cl)cc3)[nH]n2c1=O | 0% | 2.3µM* | 4 | 3.7µM* | 0% | -12%
Cc1ccc(CCNc2ncnc3onc(C)c23)cc1 | · | 0.82µM* | · | 1.8µM* | · | ·
CCC(=O)N(Cc1cc2c(C)ccc(C)c2[nH]c1=O)C1CCCCC1 | 6% | 16µM* | -12 | ? | -3% | 2%
CCOC(=O)N1CCc2c(sc(NCc3ccc(OC)c(OC)c3OC)c2C(=O)Nc2ccc(OC)cc2OC)C1 | · | 16µM* | · | ? | · | ?
O=C(NCCCN1CCOCC1)C(=O)N/N=C/c1c2ccccc2cc2ccccc12 | 23µM* | 21µM* | 47 | ? | ? | -1%
C=CCOCC(O)Cn1c(N2CCCC2)nc2c1c(=O)n(C)c(=O)n2C (centres undefined) | -36% | -3% | 0 | -4% | 1.3µM* | 1%
COc1ccc(CCNC(=O)C2CC(c3cc(C(F)(F)F)cc(C(F)(F)F)c3)=NO2)cc1 (centres undefined) | 15% | ? | -2 | ? | -2% | -21%
Cn1c(=O)c(C(=O)COC(=O)c2cc(-c3ccco3)nc3ccccc23)c(N)n(CC2CC2)c1=O | 16µM* | · | · | · | 8% | 4%
Cc1cc2c(c(-c3cnccn3)c1)OC(CNC(=O)c1c(F)cccc1Cl)C2 (centres undefined) | · | ? | · | 10%[9.04 µM] | · | ·
O=C(c1ccco1)N1CCN(C(=O)c2ccc(-c3cccc(C(F)(F)F)c3)o2)CC1 | -7% | 21µM* | -70* | ? | 20% | -2%
